Source: PubChem BioAssay
Most compounds without a hit are left out; they make up all but 7.4% or so of the library.
Luc counter: Kinase-Glo luciferase inhibition (counter-screen); Q27757; Potency, µM (highest dose often 38.3 µM), actives largely listed as inhibitors; 0.28% of 200,000 active; Kinase-Glo luciferase, ATP luminescence, 8 min; note: nearly all actives have a fitted effect of over 60% in size
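Substrate mix (final 50 mM imidazole pH 7.2, 50 mM KCl, 7 mM MgCl2, 10 uM ATP, 0.01% Tween 20, 0.05% BSA) plus pin-tool compound, then Kinase-Glo detection mix; 8 min ambient, luminescence read.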
FLuc modulator: inhibits or activates purified firefly luciferase, miR-21 counter-screen | AID 588342 | 6.9% of 360,000 active | P08659 | purified FLuc, Km substrates, luminescence inhibition | Potency, µM (titrated, usually from 57.5 µM), hits mostly inhibitors; note: nearly all actives have a fitted effect of over 55% in size
Target sequence (P08659 whole entry, looked up): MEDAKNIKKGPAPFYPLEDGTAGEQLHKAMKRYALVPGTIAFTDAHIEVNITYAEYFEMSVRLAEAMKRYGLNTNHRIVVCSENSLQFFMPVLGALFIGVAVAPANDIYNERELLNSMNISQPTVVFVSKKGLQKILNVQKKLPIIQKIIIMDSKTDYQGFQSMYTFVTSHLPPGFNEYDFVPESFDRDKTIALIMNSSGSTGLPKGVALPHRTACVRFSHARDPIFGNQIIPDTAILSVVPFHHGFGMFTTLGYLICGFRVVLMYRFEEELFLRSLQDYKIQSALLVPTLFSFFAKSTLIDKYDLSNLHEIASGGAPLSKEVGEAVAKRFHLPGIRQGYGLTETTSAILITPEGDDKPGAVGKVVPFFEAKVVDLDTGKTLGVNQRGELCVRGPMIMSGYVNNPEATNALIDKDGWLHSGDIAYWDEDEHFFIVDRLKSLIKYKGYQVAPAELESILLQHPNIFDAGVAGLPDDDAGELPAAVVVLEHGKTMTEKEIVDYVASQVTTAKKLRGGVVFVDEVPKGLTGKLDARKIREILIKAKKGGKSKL
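Purified P. pyralis luciferase, 10 nM final, with Km-level 10 uM D-luciferin and 10 uM ATP in 50 mM Tris acetate pH 7.5, 10 mM Mg acetate, 0.01% Tween-20, 0.05% BSA; 6-point qHTS titration about 60 µM downward; luminescence read.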
ELG1 genotoxic: induces genotoxicity in HEK293T cells with luciferase-tagged ELG1. Potency, µM (titrated, usually from 46 µM), usual class: activators. 1.3% of 330,000 active. HEK293T ELG1-luciferase reporter, luminescence, 16 h. AID 504466; note: nearly all actives have a fitted effect of over 60% in size
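HEK293T cells expressing luciferase-tagged ELG1 were exposed to compound or DMSO vehicle for 16 hr at 37 °C and 5% CO2. Luciferase activity was then measured with ONE-Glo after 30 min at room temperature.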
Rab9 prom act: activators of Rab9 promoter. Huh7 Rab9 promoter-luciferase reporter, luminescence, 24 h. Potency, µM (series often up to 9.22 µM), most hits filed as activators. 2.8% of 320,000 active. AID 485297; note: nearly all actives have a fitted effect of over 60% in size
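Quantitative HTS format; Huh7 Rab9-luciferase reporter cells (1500/well) receive compound 2 h post-plating, incubate 24 h at 37 °C, then get luciferase reagent for 10 min before luminescence reading.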
NPC1 prom act: activates the NPC1 promoter; Potency, µM (doses to about 9.22 µM), most hits filed as activators; 2.4% of 320,000 active; Huh7 NPC1 promoter luciferase reporter, 24 h; AID 485313; note: nearly all actives have a fitted effect of over 60% in size
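Luminescence from an NPC1 promoter-driven luciferase reporter in stably transfected Huh7 cells was measured after 24 h compound treatment at 37 °C, followed by 10 min ambient incubation with luciferase detection reagent.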
SMN2 splice up: enhancers of SMN2 splice variant expression. Potency, µM (top dose mostly 46.1 µM), actives largely listed as activators. 2.8% of 210,000 active. HEK293 SMN2-luciferase splicing reporter, luminescence, 30-36 h; note: nearly all actives have a fitted effect of over 55% in size
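HEK293 cells carry an SMN2 […]–luciferase reporter in which exon 7 inclusion puts luciferase in frame. Cells were plated 10-12 h before compound addition, then incubated 30-36 h at 37C. ONE-Glo luminescence was read; sodium butyrate at 4.5 mM final served as control.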
A number is an active result; . = inactive; ? = inconclusive; / = no result given; [ ] = dose if it differs, or a comment. Calls come from the whole dose curve; as a rule, active = well fitted curve in the direction sought with a large enough effect; inconclusive = small, poorly fitted or top-dose-only effect, or another doubt; inactive = no such curve, though single readings can be large; an effect the other way counts as inactive or inconclusive.

SMILES	Luc counter	FLuc modulator	ELG1 genotoxic	Rab9 prom act	NPC1 prom act	SMN2 splice up
CCCCNc1nc(C)nc2c1nc(-c1ccccc1)n2CCCN(CC)CC	.	/	/	/	/	.
O=C(CSc1nnc(NC(=O)c2cccc(F)c2)s1)NC1CC1	/	15µM	.	.	.	/
CN(CC(=O)N1CCCCCC1)S(=O)(=O)c1ccccc1	/	?	?	?	3.2µM	/
C[N+](C)(C)CCCSc1nc2ccccc2[nH]1	.[7.66 µM]	/	/	/	/	.[9.22 µM]
O=C(CN1C(=O)S/C(=C/c2ccc(N3CCOCC3)cc2)C1=O)N1CCOCC1	.	3µM	?	.	.	?
O=C1C(=O)c2ccc(-c3ccccc3)cc2-c2ccccc21	.	.	.	.	.	.
Cc1cccc(CSCCNC(=O)C2CCN(S(=O)(=O)Cc3ccccc3)CC2)c1	/	.	/	/	/	/
COc1ccc2c(c1)CCc1c(C(=O)N3CC4(C)CC3CC(C)(C)C4)noc1-2 (stereo not given)	.	.	.	.	.	.
CCOC(=O)N1CCN(C(=O)c2cc(COc3ccc(Cl)cc3OC)on2)CC1	/	.	.	.	.	/
NC(=O)c1sc2nc(-c3cccnc3)ccc2c1N	/	?	.	.	.	/
COc1ccccc1N1CCN(C(=O)c2cc3c(=O)n(Cc4cccnc4)ccc3nc2C)CC1	/	.	/	/	/	/
O=c1c2c([N+](=O)[O-])cc([N+](=O)[O-])cc2sn1-c1ccc(Br)cc1	.	21µM	.	.	.	.
COc1cccc2oc3cc(C#CC4(O)CCCCC4)ccc3c(=O)c12	/	0.6µM	0.41µM	0.35µM	0.35µM	/
O=C(c1cc2ccccc2s1)N1CCOCC1	/	.	.	.	.	/
CCOC(=O)c1cccc(N/C=C/C(=O)c2ccc(OC)c(OC)c2)c1	.	11µM	?	1.6µM	0.63µM	.
Cc1c(NC(=O)c2ccc(Cl)nc2)cccc1-c1nc2cccnc2s1	/	13µM	.	.	.	/
O=C(Cn1cnc2onc(-c3ccc(F)cc3)c2c1=O)Nc1cccc(C(F)(F)F)c1	/	.	/	/	/	/
CCN1C(=O)c2cccc3c(NC(=O)c4ccc(S(=O)(=O)N5CCOCC5)cc4)ccc1c23	.	.	?	.	.	?
COc1cc(CNc2ccc(N3CCCC3)cc2)cc(Cl)c1OC	.	9.5µM	.	.	.	.
C=CCN1C(=O)C(CC(=O)O)S/C1=N/N=C/c1ccc(N(CC)CC)cc1 (stereo not given)	/	21µM	.	.	.	/
COc1ccc2[nH]c(C(=O)N/N=C/c3ccccc3OC)cc2c1	/	19µM	.	.	.	/
NC(=O)C1CCN(c2nc(-c3ccc4occc(=O)c4c3)cs2)CC1	/	?	.	2.51µM	?	/
COc1cc(OC)cc(-c2nc3ccccc3s2)c1	.	8.5µM	?	.	.	?
CCCn1c(CNc2ccc(Br)cc2)nc2ccccc21	.	17µM	.	.	.	.
Cc1ccc(/C=C(\C#N)c2nc3ccccc3[nH]2)s1	.	4.8µM	?	0.35µM	0.79µM	?
SMILES	Luc counter	FLuc modulator	ELG1 genotoxic	Rab9 prom act	NPC1 prom act	SMN2 splice up
O=C(CSc1nc2c([nH]c3ccccc32)c(=O)n1-c1ccccc1)NCc1ccc(F)cc1	/	.	/	/	/	/
CCCn1ccc2c(OCC(=O)Nc3ccc(C(F)(F)F)cc3)cccc2c1=O	/	.	/	/	/	/
CCOc1ccc(CNC(=O)c2ccc(NC(=O)c3nsc4ccccc34)cc2)cc1	/	7.6µM	/	/	/	/
COc1ccc(N2CSC3=C(C#N)C(c4cc(OC)ccc4OC)CC(=O)N3C2)c(OC)c1 (stereo not given)	.	?	.	.	.	.
O=C(CCCN1C(=O)S/C(=C/c2ccccc2)C1=S)Nc1ccc(C(=O)O)cc1	/	.	.	.	.	/
O=C(NC1CCCCC1)c1cc2ccccc2cc1O	/	17µM	.	.	?	/
CCNc1ccc(-c2nc(-c3ccco3)no2)cc1[N+](=O)[O-]	/	15.1µM	/	/	/	/
CC(C)c1ccc(NC(=S)NCc2cccs2)cc1	.	15µM	?	.	.	.
O=C(Nc1cccnc1)c1sc2cccc(F)c2c1Cl	.	8.5µM	.	?	?	?
COc1ccc(CCN2C(=O)c3oc4cc(C)cc(C)c4c(=O)c3C2c2ccc(F)cc2)cc1OC (stereo not given)	/	.	/	/	/	.
CCCCCCCCCCCCCCCCCCOC[C@@H](O)COP(=O)([O-])OCC[N+](C)(C)C	.	/	/	/	/	.
